Compound activity as filed in PubChem BioAssay.
ATXN2 expr inh: reduces ATXN2 reporter expression in HEK-293 cells; HEK-293 ATXN2-luciferase reporter, luminescence, 24 h; Potency, µM (titrated, usually from 57 µM), hits mostly inhibitors; actives 0.72% (n = 360,000); AID 1745845; further: nearly all actives have a fitted effect of over 55% in size
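qHTS (up to 57 uM final) was run with 24 h compound exposure of reporter cells at 37 °C. Each well was multiplexed: SteadyGlo luminescence measured ATXN2-luciferase expression after a fluorogenic Gly-Phe-AFC viability readout (25 uM final).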
TGFb inhibitor: blocks TGF-b signaling; HepG2 CAGA-GFP TGF-b/SMAD3 reporter, GFP fluorescence, 18 h; TGF-beta stimulated, 500 pg/mL final; Potency, µM (highest dose often 46.1 µM), usual class: inhibitors; actives 1.2% (n = 410,000); further: nearly all actives have a fitted effect of over 65% in size
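Cell-based qHTS in HEPG2 carrying a CAGA-GFP Smad reporter; compounds added before 500 pg/mL final TGF-beta, 18 h incubation at 37 degrees C, GFP fluorescence quantified per cell by imaging cytometry.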
TDP1 cell noCPT: qHTS for Inhibitors of human tyrosyl-DNA phosphodiesterase 1 (TDP1): qHTS in cells in absence of CPT | Potency, µM (top dose mostly 46.2 µM), most hits filed as inhibitors | DT40 Tdp1-/- hTDP1 cells, no CPT, ATP luminescence, 48 h | actives 15% (n = 420,000); further: nearly all actives have a fitted effect of over 55% in size
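Camptothecin absent (DMSO only). Human TDP1-complemented DT40 knockout cells, 400 cells/well, 37 °C for minimum 48 hr; ATP measured via CellTiter-Glo, 30 min dark incubation, luminescence.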
HepG2 tox: kills HepG2 cells in TGF-b inhibitor counter-screen; AID 588856; Potency, µM (highest dose often 46.1 µM), hits mostly cytotoxic; actives 0.76% (n = 410,000); HepG2 CAGA-GFP viability, ATP luminescence, 18 h
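HepG2 CAGA-GFP cells (1000/well, DMEM with 1% FBS) received compound, then TGF-beta at 500 pg/mL final, and were incubated 18 hours at 37 degrees C. Viability was read by CellTiter-Glo luminescence. Media-only wells were set as complete cell-killing and DMSO as no toxicity.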
ATXN viability: reduces viability in counter-screen for ATXN expression inhibitors; Potency, µM (top dose mostly 56.7 µM), hits mostly cytotoxic; S2 cells (HEK-293 line with an ATXN2-luciferase reporter) viability, CellTiter-Fluor protease fluorescence, 24 h; actives 0.49% (n = 400,000); AID 651635; further: nearly all actives have a fitted effect of over 40% in size
TDP1 cell CPT: growth inhibition of DT40 Tdp1-/-;hTDP1 cells with camptothecin (screen for TDP1 inhibitors) | chicken DT40 Tdp1-/-;hTDP1 cells + 20 nM CPT, ATP luminescence, 48 h | Potency, µM (highest dose often 46.2 µM), hits mostly inhibitors | AID 686979 | actives 12% (n = 420,000); further: nearly all actives have a fitted effect of over 55% in size
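Chicken DT40 Tdp1-/- cells stably complemented with human TDP1 were seeded at 400 cells/well in medium containing 20 nM camptothecin, exposed to pin-transferred compounds, and grown at 37 °C for at least 48 hr. Viability was read as ATP luminescence.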
Of the large screens only hits and unclear results are named; the others gave an inactive call. A selection: hits, their analogues and other compounds. The true share with any hit is near 17%. The call rests on the fitted dose curve; in most records, active means well fitted curve in the direction sought with a large enough effect; inconclusive means small, poorly fitted or top-dose-only effect, or another doubt; inactive means no such curve, though single readings can be large; an effect the other way counts as inactive or inconclusive.

OCCNc1c2c(nc3ccccc13)CCCC2	none
C[C@H](N)Cc1c[nH]c2ccc(O)cc12	none (no result: ATXN2 expr inh, TGFb inhibitor, HepG2 tox, ATXN viability)
COCCNC(=O)c1c(NC(=O)c2ccc(Br)o2)n(Cc2ccccc2)c2nc3ccccc3nc12	TDP1 cell noCPT inconclusive, TDP1 cell CPT 18µM (no result: ATXN viability)
COc1cc2c(cc1O)CC1c3c(cc(O)c(OC)c3-2)CCN1C (configuration not stated)	none
COc1ccc(-n2c(O)c(C(C)=NCc3ccc4c(c3)OCO4)c(=O)[nH]c2=O)cc1	ATXN viability inconclusive
C/C(=N\N1CCN(C)CC1)c1c(O)[nH]c(=O)[nH]c1=O	none
CC(C)C[C@H]1CN([C@@H](CC(C)C)CN2CCCC2CN2C(=S)NC[C@@H]2Cc2ccc(O)cc2)C(=S)N1CC1CCCCCC1 (some centres not stated)	TDP1 cell noCPT 18µM, TDP1 cell CPT 18µM
CC(Nc1cc(C)cc(C)c1)=[N+](C)CCNS(=O)(=O)c1ccc(Cl)cc1	TDP1 cell CPT 13µM
C[C@H]1CN([C@@H](C)CO)C(=O)c2cc(-c3cccnc3)cnc2O[C@H]1CN(C)Cc1ccc(Oc2ccccc2)cc1	TDP1 cell noCPT inconclusive, ATXN viability inconclusive, TDP1 cell CPT inconclusive
Oc1c(C(Nc2cccnc2)c2ccccc2F)ccc2cccnc12 (configuration not stated)	TGFb inhibitor inconclusive, TDP1 cell noCPT inconclusive, TDP1 cell CPT inconclusive (no result: ATXN2 expr inh, ATXN viability)
CCOC(=O)C1(C)CCN1C(=O)c1cc(OC)c(OC)c(OC)c1 (configuration not stated)	TDP1 cell noCPT inconclusive, TDP1 cell CPT inconclusive
O[C@@H]1[C@H](O)[C@H]2[C@@H](O)CCN2C[C@@H]1O	none (no result: ATXN2 expr inh, TGFb inhibitor, HepG2 tox, ATXN viability)
COc1ccc(CCNC(=O)c2ccc3c(c2)CCN3S(=O)(=O)c2ccc(C)cc2)cc1OC	TDP1 cell noCPT 13µM, ATXN viability inconclusive, TDP1 cell CPT 21µM
O=C(C1CCN(S(=O)(=O)c2ccc(Br)s2)CC1)N1CCN(c2ccc(F)cc2)CC1	TDP1 cell noCPT 21µM, ATXN viability inconclusive, TDP1 cell CPT inconclusive
COc1ccc(C2NCc3ccc4c(c3-n3cccc32)OCO4)cc1O (configuration not stated)	TGFb inhibitor inconclusive, TDP1 cell noCPT 4.6µM, TDP1 cell CPT 4.1µM
Cc1ccccc1C(=O)Oc1cccc(Nc2ncnc3ccccc23)c1	TDP1 cell noCPT 13µM, TDP1 cell CPT 16µM
COc1ccc(N/N=C/c2c(O)n(-c3ccc(C)c(C)c3)c(=O)[nH]c2=O)cc1	TDP1 cell noCPT 29µM, TDP1 cell CPT inconclusive
C[C@H](CO)N1C[C@H](C)[C@@H](CN(C)Cc2ccccc2)Oc2c(NC(=O)c3ccncc3)cccc2C1=O	TDP1 cell noCPT 23µM, TDP1 cell CPT inconclusive
CCN(CC)S(=O)(=O)c1ccc(C)c(NCC(=O)Nc2ccc(C#N)c(Cl)c2)c1	TGFb inhibitor inconclusive, TDP1 cell noCPT 15µM, TDP1 cell CPT 16µM
CCc1ccc(C2=NN(CCC(=O)N3CCC4(CC3)OCCO4)C(=O)CC2)cc1	none
CN1[C@@H](C[C@@H](O)c2ccccc2)CCC[C@@H]1C[C@H](O)c1ccccc1	none (no result: ATXN2 expr inh, TGFb inhibitor, TDP1 cell noCPT, HepG2 tox, TDP1 cell CPT)
O=S(=O)(c1ccc(Cl)cc1)N1CCCC1c1cccnc1 (configuration not stated)	none
CN1OCC2Cn3c(nc4ccccc43)C21 (configuration not stated)	none
CCOc1ccc(Cl)cc1CNCCc1ccc(F)cc1	TDP1 cell noCPT 16µM, ATXN viability inconclusive, TDP1 cell CPT 21µM
C[C@@]12CC3CC(N)(C1)C[C@@](C)(C3)C2	none (no result: ATXN2 expr inh, TGFb inhibitor, TDP1 cell noCPT, HepG2 tox, TDP1 cell CPT)
